Screens as filed in PubChem.
Compounds with a hit are over-represented: about 9.5% of the library has one in this group of screens.
NS1 inh: influenza NS1 inhibition | Potency, µM (titrated, usually from 46.1 µM) | actives 0.4% (n = 270,000); calls by dose curve; note: actives are rising curves; nearly all actives have a fitted effect of over 50% in size
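In this qHTS, NS1 from influenza A is expressed in budding yeast, where it slows growth. Cells are switched from glucose to 2% galactose medium (pH 6.0, -URA), treated with compound, and growth recovery is read at OD600.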
RE007 growth inh: less growth of the S. pombe RE007 Vpr strain; AID 651644; actives 0.21% (n = 360,000); Potency, µM (titrated, usually from 92.2 µM), most hits filed as inhibitors; S. pombe RE007 Vpr strain, BacTiter-Glo ATP luminescence, 24 h; active = well fitted falling curve with a large enough effect; inconclusive = small, poorly fitted or top-dose-only effect; inactive = no such curve, though single readings can be large or run the other way; note: nearly all actives have a fitted effect of over 50% in size
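Fission yeast strain RE007, carrying one chromosomally integrated HIV-1 vpr copy, was seeded at OD 0.01 in PMG+AL medium with 23 nL pinned compound. After 24 h at 30 °C and 99% humidity, viability was read by BacTiter-Glo luminescence.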
Pf growth 96h: P. falciparum growth inhibition at 96 hour, primary screen for plastid delayed-death inhibitors. P. falciparum luciferase reporter growth, 96 h. Potency, µM (top dose mostly 28.7 µM), actives largely listed as inhibitors. actives 6.9% (n = 320,000)
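Compounds incubated with erythrocytes infected by luciferase-expressing P. falciparum (2% hematocrit, 0.05% parasitemia final) for 96 hours, 37 C in 5% CO2. Growth inhibition scored as decreased luciferase luminescence.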
Pf growth 48h: P. falciparum growth inhibition at 48 hours (one generation); P. falciparum luciferase growth in erythrocytes, 48 h; Potency, µM (series often up to 28.7 µM), usual class: inhibitors; actives 5.9% (n = 310,000); AID 504832
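Erythrocytes infected with P. falciparum carrying an integrated firefly luciferase reporter (2% hematocrit, 0.1% parasitemia final) were exposed to compounds in RPMI 1640 with 0.5% Albumax at 37 C, 5% CO2. Growth inhibition was scored as reduced luminescence.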
SARS PLpro yeast: blocks SARS-CoV papain-like protease in a yeast assay. S. cerevisiae expressing SARS-CoV PLpro, growth rescue. Potency, µM (highest dose often 32.9 µM), actives largely listed as activators. actives 0.19% (n = 330,000); calls by dose curve; note: nearly all actives have a fitted effect of over 55% in size
A number is an active result; [ ] = remark or other dose. Unless noted, calls come from the whole dose curve; as a rule, active = well fitted inhibition curve with a large enough effect; inconclusive = small, poorly fitted or top-dose-only effect, or another doubt; inactive = no such curve, though single readings can be large or run the other way.

CC1CCN(CC(O)COC2CC(C)CCC2C(C)C)CC1 (configuration not stated) was read as NS1 inh inactive, RE007 growth inh inactive, Pf growth 96h inconclusive, Pf growth 48h 12µM and SARS PLpro yeast inactive.
Screening CCc1ccc(Nc2n[n+](-c3ccccc3)c(-c3ccc(N(CC)CC)cc3)s2)cc1 returned NS1 inh inactive, RE007 growth inh inactive, Pf growth 96h 3.29µM, Pf growth 48h inconclusive and SARS PLpro yeast inactive.
`CCOC(=O)Nc1ccc2c(c1)C(=NNC(=S)NC)c1ccccc1-2` gave RE007 growth inh inactive.
Cc1cccc(NC(=O)Nc2ccc(Oc3c(F)c(F)c(F)c(F)c3F)cc2)c1 was read as NS1 inh inactive, RE007 growth inh inactive, Pf growth 96h 7.4µM, Pf growth 48h inconclusive and SARS PLpro yeast inactive.
For Cc1cccc(C[C@H](C(=O)O)N2C(=O)c3ccc(C(=O)O)cc3C2=O)c1 the results were Pf growth 96h inactive, Pf growth 48h inactive and SARS PLpro yeast inactive.
For COc1ccc(-c2nc3cc(C)c(Br)c(C)n3c2Cc2ccsc2)cc1OC the results were RE007 growth inh inactive.
Screening COc1cc(/C=C/C(=O)N(C)CC(=O)Nc2ccccc2SC)cc(OC)c1OC returned RE007 growth inh inactive and SARS PLpro yeast inactive.
Cc1ccc(S(=O)(=O)N(C(=O)c2ccco2)c2cc3sc(=O)oc3c3ccccc23)cc1 was read as NS1 inh inactive, RE007 growth inh inactive, Pf growth 96h 12µM, Pf growth 48h 10µM and SARS PLpro yeast inactive.
O=C(Cn1ncc2c1-c1ccccc1OC2)N1CCN(Cc2ccc3c(c2)OCO3)CC1 was read as NS1 inh inactive, RE007 growth inh inactive, Pf growth 96h 4.7µM and SARS PLpro yeast inactive.
`COc1cccc(C(=O)N2CCC3(CC2)OCCO3)c1` gave NS1 inh inactive, RE007 growth inh inactive, Pf growth 96h inconclusive, Pf growth 48h inactive and SARS PLpro yeast inactive.
Screening CCOc1ccc(Cl)cc1CNCCc1ccc(F)cc1 returned NS1 inh inactive, RE007 growth inh inactive, Pf growth 96h inconclusive, Pf growth 48h inconclusive and SARS PLpro yeast inactive.
Screening CCCCN(C)C(=O)c1sc2ncn(CC)c(=O)c2c1C returned NS1 inh inactive, RE007 growth inh inactive, Pf growth 96h 10µM and Pf growth 48h inactive.
`CCN1C(=O)[C@H]2[C@@H](c3ccc(-c4cc(C(C)=O)cs4)cc3)N3CCCC[C@@]3(C(=O)OC)[C@H]2C1=O` gave RE007 growth inh inactive, Pf growth 96h inconclusive, Pf growth 48h inconclusive and SARS PLpro yeast inactive.
c1ccc(CN2CCCC3(CCCN(Cc4nc(COc5ccccc5)no4)C3)C2)cc1 (configuration not stated) was read as NS1 inh inactive, RE007 growth inh inactive, Pf growth 96h inactive, Pf growth 48h 12µM and SARS PLpro yeast inactive.
Cc1cccc(NC(=O)COC(=O)CCc2c[nH]c3ccccc23)c1 was read as RE007 growth inh inactive, Pf growth 96h inactive, Pf growth 48h inactive and SARS PLpro yeast inactive.
Screening CN(C)C(=O)c1ccc(NC(=O)c2cccc(S(=O)(=O)N3CCCc4ccccc43)c2)cc1 returned RE007 growth inh inactive, Pf growth 96h 9.3µM, Pf growth 48h 5.2µM and SARS PLpro yeast inactive.
`CC1(NC(=O)c2cccc(S(=O)(=O)N3CCN(c4ccc(F)cc4)CC3)c2)CCS(=O)(=O)C1` (configuration not stated) gave RE007 growth inh inactive, Pf growth 96h inconclusive, Pf growth 48h inconclusive and SARS PLpro yeast inactive.
Cc1cccc(OC(=O)NCCOC(=O)N(O)c2ccc(Cl)cc2)c1 was read as NS1 inh inactive, RE007 growth inh inactive, Pf growth 96h 7.38µM, Pf growth 48h inactive and SARS PLpro yeast inactive.
NC(=O)[C@@H]1CCCN1Cc1nc(Cc2ccccc2Cl)no1 was read as NS1 inh inactive, RE007 growth inh inactive, Pf growth 96h 3.7µM, Pf growth 48h inactive and SARS PLpro yeast inactive.
`CCOC(=O)C1CCCN(c2nc3ccccc3nc2C(C#N)C(=O)OCC)C1` (configuration not stated) gave NS1 inh inactive, RE007 growth inh inactive, Pf growth 96h 7.4µM, Pf growth 48h inconclusive and SARS PLpro yeast inactive.
Screening CN(C)c1ccc(-c2sc(Nc3ccccc3)n[n+]2-c2ccc(F)cc2)cc1 returned NS1 inh inactive, RE007 growth inh inactive, Pf growth 96h inconclusive, Pf growth 48h inactive and SARS PLpro yeast inactive.
Screening COc1ccc(NCc2nn(CC(=O)c3ccc(Br)cc3)c3[n+]2CCCCC3)cc1 returned RE007 growth inh inactive, Pf growth 96h inconclusive, Pf growth 48h 1.85µM and SARS PLpro yeast inactive.
`COc1ccc2c(Cl)c(C(=O)NCCCn3ccnc3)sc2c1Cl` gave NS1 inh inactive, RE007 growth inh inactive, Pf growth 96h inconclusive, Pf growth 48h 10µM and SARS PLpro yeast inactive.
`COCC(C)NC(=O)c1cc2cccc([N+](=O)[O-])c2[nH]1` (configuration not stated) gave NS1 inh inactive, RE007 growth inh inactive, Pf growth 96h inconclusive, Pf growth 48h 5.2µM and SARS PLpro yeast inactive.
`C=CCN1C=C2C(=O)C(C)(OC(=O)CCC(=O)OC)C(=O)C(Br)=C2C=C1c1ccc(OC)cc1` (configuration not stated) gave NS1 inh inactive, RE007 growth inh inactive, Pf growth 96h inconclusive, Pf growth 48h 15µM and SARS PLpro yeast inactive.
Screening COc1ccc(-c2sc(Nc3ccccc3)n[n+]2-c2ccc(F)cc2)cc1Br returned NS1 inh inactive, RE007 growth inh inactive, Pf growth 96h 7.38µM, Pf growth 48h inconclusive and SARS PLpro yeast inactive.
For CCNC(=S)SCCOc1ccccc1C the results were NS1 inh inactive, RE007 growth inh inactive, Pf growth 96h inactive, Pf growth 48h inactive and SARS PLpro yeast inconclusive.
COc1cc(/C=C2\N=C(c3c(-c4ccccc4)noc3C)OC2=O)ccc1OC(C)=O was read as RE007 growth inh inactive, Pf growth 96h inactive, Pf growth 48h 13µM and SARS PLpro yeast inactive.
CC(C)(C)NCc1cc(Cl)ccc1OCc1cccs1 was read as NS1 inh inactive, RE007 growth inh inactive, Pf growth 96h 9.28µM, Pf growth 48h inconclusive and SARS PLpro yeast inactive.
`c1ccc(Oc2ncnc3ccccc23)cc1` gave RE007 growth inh inactive.
For S=c1[nH]c2ccccc2n1CCOc1ccccc1 the results were NS1 inh inactive, RE007 growth inh inactive, Pf growth 96h inconclusive, Pf growth 48h inconclusive and SARS PLpro yeast inactive.
`CCNCCC(=O)N1c2ccccc2Sc2ccc(C(F)(F)F)cc21` gave NS1 inh inactive, RE007 growth inh inactive, Pf growth 96h inconclusive, Pf growth 48h inactive and SARS PLpro yeast inactive.
Screening O=C(C1=NOC2(C1)C(=O)Nc1ccccc12)N1CCCCC1 (configuration not stated) returned RE007 growth inh inactive.
